Legend:
[1] = biological target: Fibroblast growth factor receptor 4 (Homo sapiens) (UniProt P22455); details: at 1 µM;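 note: reported figure is the averaged percent inhibition of FGFR4, from the GSK PKIS kinase screening panel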
[2] = biological target: Tyrosine-protein kinase Fgr (Homo sapiens) (UniProt P09769); details: at 0.1 µM
[3] = biological target: Tyrosine-protein kinase Fgr (Homo sapiens) (UniProt P09769); details: at 1 µM
[4] = biological target: Vascular endothelial growth factor receptor 1 (Homo sapiens) (UniProt P17948); details: at 0.1 µM
[5] = biological target: Vascular endothelial growth factor receptor 1 (Homo sapiens) (UniProt P17948); details: at 1 µM
[6] = biological target: Receptor-type tyrosine-protein kinase FLT3 (Homo sapiens) (UniProt P36888); details: at 0.1 µM
[7] = biological target: Receptor-type tyrosine-protein kinase FLT3 (Homo sapiens) (UniProt P36888); details: at 1 µM
[8] = tested on: T1, Receptor-type tyrosine-protein kinase FLT3 (Homo sapiens), P36888 [D835Y]; details: at 0.1 µM
T1 sequence (whole entry): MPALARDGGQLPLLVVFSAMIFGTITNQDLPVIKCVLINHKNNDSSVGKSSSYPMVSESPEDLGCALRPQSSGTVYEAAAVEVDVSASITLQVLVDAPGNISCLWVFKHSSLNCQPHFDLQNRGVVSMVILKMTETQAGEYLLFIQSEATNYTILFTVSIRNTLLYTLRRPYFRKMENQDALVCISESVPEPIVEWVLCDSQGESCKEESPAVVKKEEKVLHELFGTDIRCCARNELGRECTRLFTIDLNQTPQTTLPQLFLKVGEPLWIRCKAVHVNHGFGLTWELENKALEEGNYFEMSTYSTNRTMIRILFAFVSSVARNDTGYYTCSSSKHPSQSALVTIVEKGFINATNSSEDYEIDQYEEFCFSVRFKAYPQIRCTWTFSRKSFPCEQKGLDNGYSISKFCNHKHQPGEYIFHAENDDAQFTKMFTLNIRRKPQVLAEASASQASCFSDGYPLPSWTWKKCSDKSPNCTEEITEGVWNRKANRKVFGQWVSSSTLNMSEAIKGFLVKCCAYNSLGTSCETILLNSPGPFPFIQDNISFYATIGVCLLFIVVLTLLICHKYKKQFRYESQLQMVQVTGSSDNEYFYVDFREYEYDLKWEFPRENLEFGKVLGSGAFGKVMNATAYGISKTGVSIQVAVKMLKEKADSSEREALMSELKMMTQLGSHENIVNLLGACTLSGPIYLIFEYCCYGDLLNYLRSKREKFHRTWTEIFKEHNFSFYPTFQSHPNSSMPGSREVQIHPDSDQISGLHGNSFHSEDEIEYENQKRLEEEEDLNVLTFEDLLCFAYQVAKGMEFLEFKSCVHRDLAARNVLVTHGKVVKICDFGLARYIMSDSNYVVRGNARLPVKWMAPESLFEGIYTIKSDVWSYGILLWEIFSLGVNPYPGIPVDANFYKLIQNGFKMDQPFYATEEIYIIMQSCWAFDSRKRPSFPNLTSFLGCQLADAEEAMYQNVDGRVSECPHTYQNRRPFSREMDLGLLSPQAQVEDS

[9] = biological target: Non-receptor tyrosine-protein kinase TYK2 (Homo sapiens) (UniProt P29597); details: at 1 µM;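 note: values are mean percent inhibition of TYK2 kinase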
Chain of Non-receptor tyrosine-protein kinase TYK2 (Homo sapiens) (P29597 whole entry): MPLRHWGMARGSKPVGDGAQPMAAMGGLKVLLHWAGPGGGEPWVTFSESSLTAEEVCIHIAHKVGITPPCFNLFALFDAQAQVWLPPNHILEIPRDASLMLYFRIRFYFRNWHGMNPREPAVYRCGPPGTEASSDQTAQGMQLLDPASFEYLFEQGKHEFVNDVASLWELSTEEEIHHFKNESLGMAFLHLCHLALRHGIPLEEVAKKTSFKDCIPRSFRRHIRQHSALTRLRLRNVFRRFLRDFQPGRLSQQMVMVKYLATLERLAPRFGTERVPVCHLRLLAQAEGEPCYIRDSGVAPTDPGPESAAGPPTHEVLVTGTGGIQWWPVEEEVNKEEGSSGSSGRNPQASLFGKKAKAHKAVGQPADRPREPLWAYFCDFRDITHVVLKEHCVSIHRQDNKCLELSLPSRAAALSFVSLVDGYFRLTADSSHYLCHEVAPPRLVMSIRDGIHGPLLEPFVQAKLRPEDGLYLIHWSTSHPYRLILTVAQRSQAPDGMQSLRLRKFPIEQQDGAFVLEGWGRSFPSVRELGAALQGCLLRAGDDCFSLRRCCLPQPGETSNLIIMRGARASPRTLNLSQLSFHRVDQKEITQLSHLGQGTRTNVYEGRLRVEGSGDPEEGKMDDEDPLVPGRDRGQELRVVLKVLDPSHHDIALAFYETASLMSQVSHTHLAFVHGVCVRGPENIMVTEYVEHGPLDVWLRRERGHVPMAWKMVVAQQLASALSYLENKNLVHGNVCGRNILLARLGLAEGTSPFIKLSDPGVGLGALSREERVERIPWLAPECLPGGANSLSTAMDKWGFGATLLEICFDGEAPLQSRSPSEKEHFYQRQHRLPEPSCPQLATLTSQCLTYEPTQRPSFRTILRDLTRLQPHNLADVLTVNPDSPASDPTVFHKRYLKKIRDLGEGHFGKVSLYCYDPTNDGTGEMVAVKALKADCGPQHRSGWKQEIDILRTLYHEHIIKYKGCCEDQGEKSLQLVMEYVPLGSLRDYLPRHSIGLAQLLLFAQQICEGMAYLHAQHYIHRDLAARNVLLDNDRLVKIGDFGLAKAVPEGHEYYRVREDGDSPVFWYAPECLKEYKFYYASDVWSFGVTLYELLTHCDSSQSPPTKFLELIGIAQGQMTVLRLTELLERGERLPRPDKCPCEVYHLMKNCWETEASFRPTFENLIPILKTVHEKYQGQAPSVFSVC

[10] = biological target: T2, Tyrosine-protein kinase receptor TYRO3 (Homo sapiens) (UniProt Q06418); details: at 0.1 µM
T2 sequence (whole entry): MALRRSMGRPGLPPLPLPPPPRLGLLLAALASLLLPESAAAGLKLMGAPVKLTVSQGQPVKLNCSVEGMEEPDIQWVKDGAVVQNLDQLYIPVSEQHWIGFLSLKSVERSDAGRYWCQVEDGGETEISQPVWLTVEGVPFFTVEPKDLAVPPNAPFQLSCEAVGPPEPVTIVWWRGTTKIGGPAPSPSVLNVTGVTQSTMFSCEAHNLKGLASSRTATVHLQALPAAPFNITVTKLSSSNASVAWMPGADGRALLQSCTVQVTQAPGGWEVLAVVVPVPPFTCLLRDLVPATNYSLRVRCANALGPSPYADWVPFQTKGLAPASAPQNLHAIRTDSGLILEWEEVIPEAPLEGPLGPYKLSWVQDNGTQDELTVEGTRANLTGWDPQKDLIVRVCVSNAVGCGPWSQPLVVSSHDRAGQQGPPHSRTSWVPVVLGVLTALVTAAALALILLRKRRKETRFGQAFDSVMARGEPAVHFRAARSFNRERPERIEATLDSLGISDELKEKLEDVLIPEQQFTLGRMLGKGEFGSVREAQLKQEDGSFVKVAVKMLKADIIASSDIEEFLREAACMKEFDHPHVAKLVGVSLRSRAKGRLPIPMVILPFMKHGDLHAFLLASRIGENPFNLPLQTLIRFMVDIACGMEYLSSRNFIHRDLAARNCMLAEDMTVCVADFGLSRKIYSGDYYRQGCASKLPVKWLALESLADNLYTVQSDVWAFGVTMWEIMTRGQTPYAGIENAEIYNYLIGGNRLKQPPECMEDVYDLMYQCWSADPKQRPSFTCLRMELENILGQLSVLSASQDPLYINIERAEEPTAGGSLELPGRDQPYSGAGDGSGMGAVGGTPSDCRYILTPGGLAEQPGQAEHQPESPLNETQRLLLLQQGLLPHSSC

[11] = biological target: T2, Tyrosine-protein kinase receptor TYRO3 (Homo sapiens); details: at 1 µM
[12] = biological target: Tyrosine-protein kinase Yes (Homo sapiens) (UniProt P07947); details: at 0.1 µM
Chain of Tyrosine-protein kinase Yes (Homo sapiens) (P07947 2-543 limits assumed): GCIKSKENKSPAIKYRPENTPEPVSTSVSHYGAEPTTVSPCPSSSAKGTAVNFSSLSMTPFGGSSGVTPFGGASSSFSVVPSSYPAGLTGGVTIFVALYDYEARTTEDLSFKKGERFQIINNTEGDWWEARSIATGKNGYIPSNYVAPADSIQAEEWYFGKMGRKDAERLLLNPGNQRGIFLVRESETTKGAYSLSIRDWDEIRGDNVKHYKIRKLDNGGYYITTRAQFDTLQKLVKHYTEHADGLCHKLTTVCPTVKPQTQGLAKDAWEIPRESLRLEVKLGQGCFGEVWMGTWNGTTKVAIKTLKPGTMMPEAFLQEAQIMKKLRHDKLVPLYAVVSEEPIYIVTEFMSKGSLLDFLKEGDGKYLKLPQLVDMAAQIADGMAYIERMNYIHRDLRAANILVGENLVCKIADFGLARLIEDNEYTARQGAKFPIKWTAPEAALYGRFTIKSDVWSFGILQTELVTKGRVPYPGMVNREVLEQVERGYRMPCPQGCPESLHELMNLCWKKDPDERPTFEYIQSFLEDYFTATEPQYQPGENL

[13] = biological target: Tyrosine-protein kinase Yes (Homo sapiens) (UniProt P07947); details: at 1 µM
[14] = biological target: T3, Tyrosine-protein kinase ZAP-70 (Homo sapiens) (UniProt P43403); details: at 0.1 µM
T3 sequence (whole entry): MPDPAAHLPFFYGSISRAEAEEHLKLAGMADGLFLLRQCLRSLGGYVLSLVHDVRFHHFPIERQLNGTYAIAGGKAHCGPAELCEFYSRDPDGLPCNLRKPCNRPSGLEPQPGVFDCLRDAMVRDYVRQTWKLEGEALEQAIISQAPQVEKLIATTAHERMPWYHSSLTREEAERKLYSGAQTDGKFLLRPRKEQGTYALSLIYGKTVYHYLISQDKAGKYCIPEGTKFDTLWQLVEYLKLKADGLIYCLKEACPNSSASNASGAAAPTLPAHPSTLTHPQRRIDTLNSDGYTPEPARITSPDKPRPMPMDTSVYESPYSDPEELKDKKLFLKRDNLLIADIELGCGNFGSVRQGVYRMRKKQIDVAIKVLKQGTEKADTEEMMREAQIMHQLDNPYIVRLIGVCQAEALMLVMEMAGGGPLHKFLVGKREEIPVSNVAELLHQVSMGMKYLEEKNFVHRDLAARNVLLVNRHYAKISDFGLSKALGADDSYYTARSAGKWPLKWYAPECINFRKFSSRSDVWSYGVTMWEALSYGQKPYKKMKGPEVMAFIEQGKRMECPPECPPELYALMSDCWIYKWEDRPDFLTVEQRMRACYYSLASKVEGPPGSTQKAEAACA

[15] = biological target: T3, Tyrosine-protein kinase ZAP-70 (Homo sapiens); details: at 1 µM
[16] = biological target: Serine/threonine-protein kinase B-raf (Homo sapiens) (UniProt P15056); details: at 0.1 µM
Chain of Serine/threonine-protein kinase B-raf (Homo sapiens) (P15056 whole entry): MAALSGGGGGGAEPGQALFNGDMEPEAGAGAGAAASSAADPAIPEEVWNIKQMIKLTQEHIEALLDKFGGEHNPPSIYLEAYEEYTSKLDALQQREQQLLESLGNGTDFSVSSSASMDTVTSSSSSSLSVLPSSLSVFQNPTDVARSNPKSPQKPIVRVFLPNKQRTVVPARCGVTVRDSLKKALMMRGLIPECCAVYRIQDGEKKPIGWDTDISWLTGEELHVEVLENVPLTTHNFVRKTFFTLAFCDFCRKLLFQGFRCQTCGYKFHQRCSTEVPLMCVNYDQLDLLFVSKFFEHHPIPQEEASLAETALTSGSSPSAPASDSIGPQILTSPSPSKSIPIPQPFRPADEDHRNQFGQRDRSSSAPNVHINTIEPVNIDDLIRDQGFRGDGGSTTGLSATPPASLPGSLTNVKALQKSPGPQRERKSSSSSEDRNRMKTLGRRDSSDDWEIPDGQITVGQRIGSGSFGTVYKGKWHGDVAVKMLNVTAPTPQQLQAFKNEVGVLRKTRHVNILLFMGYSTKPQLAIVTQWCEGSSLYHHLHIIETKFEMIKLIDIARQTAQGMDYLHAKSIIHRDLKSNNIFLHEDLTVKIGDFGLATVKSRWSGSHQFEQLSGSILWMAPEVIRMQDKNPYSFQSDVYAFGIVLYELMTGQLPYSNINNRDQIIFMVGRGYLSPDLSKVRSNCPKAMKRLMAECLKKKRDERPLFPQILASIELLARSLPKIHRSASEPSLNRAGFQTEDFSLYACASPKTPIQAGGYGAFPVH

[17] = biological target: Serine/threonine-protein kinase B-raf (Homo sapiens) (UniProt P15056); details: at 1 µM
[18] = tested on: Serine/threonine-protein kinase B-raf (Homo sapiens), P15056 [V600E]; details: at 0.1 µM
Chain of Serine/threonine-protein kinase B-raf (Homo sapiens), P15056 [V600E] (P15056 whole entry V600E): as the sequence (P15056 whole entry) above, with V600E counted along it

[19] = tested on: Serine/threonine-protein kinase B-raf (Homo sapiens), P15056 [V600E]; details: at 1 µM
[20] = biological target: RAF proto-oncogene serine/threonine-protein kinase (Homo sapiens) (UniProt P04049); details: at 0.1 µM;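 note: values are mean CRAF kinase inhibition from profiling of the GSK Published Kinase Inhibitor Set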
Chain of RAF proto-oncogene serine/threonine-protein kinase (Homo sapiens) (P04049 whole entry): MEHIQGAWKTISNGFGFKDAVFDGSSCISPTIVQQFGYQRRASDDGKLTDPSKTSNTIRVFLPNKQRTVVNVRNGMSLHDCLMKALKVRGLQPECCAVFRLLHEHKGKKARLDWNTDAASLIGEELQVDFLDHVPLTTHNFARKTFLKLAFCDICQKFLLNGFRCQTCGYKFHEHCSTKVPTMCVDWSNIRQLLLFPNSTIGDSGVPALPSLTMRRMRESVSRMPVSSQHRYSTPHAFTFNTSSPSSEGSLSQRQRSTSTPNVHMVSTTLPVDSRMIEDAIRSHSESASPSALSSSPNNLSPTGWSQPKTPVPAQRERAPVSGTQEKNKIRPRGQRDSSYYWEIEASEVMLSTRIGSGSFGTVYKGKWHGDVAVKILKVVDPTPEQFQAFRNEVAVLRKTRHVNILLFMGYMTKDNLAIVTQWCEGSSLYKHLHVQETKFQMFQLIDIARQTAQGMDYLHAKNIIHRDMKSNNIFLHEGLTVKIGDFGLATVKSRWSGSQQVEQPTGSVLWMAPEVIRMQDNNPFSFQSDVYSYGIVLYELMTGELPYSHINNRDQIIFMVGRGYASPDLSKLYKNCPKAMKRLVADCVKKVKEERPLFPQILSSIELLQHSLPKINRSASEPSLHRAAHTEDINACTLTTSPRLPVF

Chain of Fibroblast growth factor receptor 4 (Homo sapiens) (P22455 22-802 limits assumed): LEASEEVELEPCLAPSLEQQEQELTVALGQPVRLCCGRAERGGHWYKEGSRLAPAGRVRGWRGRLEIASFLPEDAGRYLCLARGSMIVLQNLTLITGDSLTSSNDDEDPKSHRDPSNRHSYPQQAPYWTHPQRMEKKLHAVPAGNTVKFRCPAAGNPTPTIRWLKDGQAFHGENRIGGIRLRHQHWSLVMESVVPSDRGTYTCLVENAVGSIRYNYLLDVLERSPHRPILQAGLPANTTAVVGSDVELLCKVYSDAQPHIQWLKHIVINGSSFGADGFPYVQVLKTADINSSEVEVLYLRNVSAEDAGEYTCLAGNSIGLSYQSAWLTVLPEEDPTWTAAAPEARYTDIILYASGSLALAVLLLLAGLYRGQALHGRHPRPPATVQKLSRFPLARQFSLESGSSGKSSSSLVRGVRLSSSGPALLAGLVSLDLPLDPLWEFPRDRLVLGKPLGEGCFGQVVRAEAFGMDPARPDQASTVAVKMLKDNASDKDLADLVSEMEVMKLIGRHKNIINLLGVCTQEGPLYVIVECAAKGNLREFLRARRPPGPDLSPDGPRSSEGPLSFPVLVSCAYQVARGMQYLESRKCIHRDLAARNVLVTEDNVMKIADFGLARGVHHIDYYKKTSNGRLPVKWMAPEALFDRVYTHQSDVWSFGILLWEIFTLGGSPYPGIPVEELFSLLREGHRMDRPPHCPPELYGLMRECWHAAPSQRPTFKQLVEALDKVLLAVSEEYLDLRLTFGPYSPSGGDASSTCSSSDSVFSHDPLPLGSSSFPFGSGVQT
Chain of Tyrosine-protein kinase Fgr (Homo sapiens) (P09769 2-529 limits assumed): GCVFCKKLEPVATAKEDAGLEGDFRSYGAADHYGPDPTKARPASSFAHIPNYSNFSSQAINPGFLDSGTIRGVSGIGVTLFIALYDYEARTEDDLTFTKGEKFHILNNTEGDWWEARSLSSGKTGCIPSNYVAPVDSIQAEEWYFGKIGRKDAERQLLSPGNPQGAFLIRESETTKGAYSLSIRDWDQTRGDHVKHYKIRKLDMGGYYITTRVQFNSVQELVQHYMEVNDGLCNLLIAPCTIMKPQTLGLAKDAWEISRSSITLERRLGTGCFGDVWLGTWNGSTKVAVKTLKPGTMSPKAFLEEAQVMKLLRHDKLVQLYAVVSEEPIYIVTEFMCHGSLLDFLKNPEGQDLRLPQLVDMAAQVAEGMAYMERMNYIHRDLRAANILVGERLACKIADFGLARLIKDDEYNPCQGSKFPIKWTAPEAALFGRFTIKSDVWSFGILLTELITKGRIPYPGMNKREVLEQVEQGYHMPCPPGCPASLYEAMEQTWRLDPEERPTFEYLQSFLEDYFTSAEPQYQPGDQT

Row | Structure (SMILES) | inhibition [1] [%] | inhibition [2] [%] | inhibition [3] [%] | inhibition [4] [%] | inhibition [5] [%] | inhibition [6] [%] | inhibition [7] [%] | inhibition [8] [%] | inhibition [9] [%] | inhibition [10] [%] | inhibition [11] [%] | inhibition [12] [%] | inhibition [13] [%] | inhibition [14] [%] | inhibition [15] [%] | inhibition [16] [%] | inhibition [17] [%] | inhibition [18] [%] | inhibition [19] [%] | inhibition [20] [%]
1 | CN1CCC(n2cnc(-c3ccc(F)cc3)c2-c2ccnc(N)n2)CC1 | 4.3 | 4.22 | 8.36 | -0.81 | 2.41 | -0.36 | 1.76 | -8.15 | -0.01 | 1.97 | 7.48 | 2.09 | 13.4 | 1.2 | 2.81 | 1.83 | 5.24 | 1.74 | 5.35 | -0.57
2 | Nc1nc(-c2ccc(F)cc2)c(-c2ccc3ncccc3n2)s1 | 3.47 | 6.43 | 14.1 | -0.09 | 6.56 | 3.5 | 3.75 | 1.18 | -1.99 | 3.01 | 2.87 | 6.52 | 37.8 | 1.91 | 1.99 | 6.57 | 7.72 | 6.41 | 7.92 | 0.53
3 | CC(=O)NCc1cccc(C#Cc2cncnc2Nc2ccc(OCc3cccc(F)c3)c(Cl)c2)c1 | -0.23 | -0.22 | 4.83 | -0.55 | 0.27 | 0.26 | -1.41 | -0.58 | 2.95 | 1.2 | 0.4 | 0.55 | 6.04 | -1.79 | 2.22 | 1.06 | 1.33 | 3.3 | 0.73 | 4.54
4 | COc1ccc(-c2cc3c(N)ncnc3o2)cc1 | -1.73 | 1.49 | 7.14 | -0.2 | 0.12 | -0.73 | -0.84 | -4.44 | 3.74 | -0.51 | 2.56 | 0.83 | 6.69 | -2.99 | -0.14 | -1.18 | -0.19 | -0.23 | 1.67 | 1.23
5 | COc1cc2ncn(-c3cc(OCc4ccccc4C(F)(F)F)c(C(=O)N(C)C)s3)c2cc1OC | 2.15 | 0.95 | 6.42 | -0.21 | 6.59 | -1.41 | 0.81 | -1.94 | 1.47 | 0.67 | 2 | 0.64 | 6.88 | 1.79 | 1.15 | -0.22 | 1.2 | -0.77 | 2.51 | 0.38
6 | CC(=O)Nc1cccc(C#Cc2cncnc2Nc2ccc(OCc3cccc(F)c3)c(Cl)c2)c1 | 1.74 | 2.84 | 9.6 | 2.19 | 3.25 | 2.59 | 2.38 | -3.37 | 0.26 | 3.62 | 0.81 | 1.2 | 1.7 | 3.59 | 6.95 | 1.95 | 1.44 | 1.85 | 2.03 | 2.77
